Some compounds were tested as several samples or in several runs, with calls that do not always agree. Calls of active or inactive are those of the source. The calls were made as follows: active = hit-call score of the fitted dose curve at least 0.9, where 1 is the maximum; inactive = score below 0.9.
Experiments:
[1] = APR_HepG2_NuclearSize_72hr: Apredica 72-hour HepG2 Assay for Nuclear Size (AID 2282925); conditions: high-content imaging, actives raise or lower the signal
Summary of the method: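 Compounds (0.39–200 uM, final DMSO 0.5%) were applied to HepG2 for 72 hr. Cells were then formaldehyde-fixed, permeabilized and labelled with Hoechst 33342. Nuclear diameter was quantified from six images per well.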

[2] = ATG_CRE_CIS: Attagene CIS-FACTORIAL HepG2 Assay for human cAMP Responsive Element (CRE) binding protein 3 (AID 2282926); conditions: HepG2 CRE cis-reporter, Attagene multiplexed mRNA; actives raise or lower the signal
Summary of the method: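 Induced reporter mRNA from a CRE cis element, measured in HepG2 among many multiplexed units at 24 h. Detection used RT-PCR plus capillary electrophoresis of fluorescent fragments; DMSO served as negative control.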

[3] = ATG_CMV_CIS: Attagene CIS-FACTORIAL HepG2 Assay for human CMV (Internal Marker) (AID 2282928); conditions: HepG2 CMV promoter reporter, transcription factor profiling; actives raise or lower the signal;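 also: endpoint acts as a background internal control marker rather than a target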
Summary of the method: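 24 h chemical treatment, HepG2 with transient multi-reporter transfection; RNA → oligo(dT) RT → PCR → 6-FAM extension → HpaI digest → CE fluorescence. Bidirectional fit, DMSO negative control.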

[4] = ATG_DR4_LXR_CIS: Attagene CIS-FACTORIAL HepG2 Assay for human Liver X Receptor (LXR), DR4 submotif (AID 2282929); conditions: HepG2 Attagene DR4 cis-reporter, mRNA transcription; actives raise or lower the signal
Summary of the method: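 HepG2, transient MRTU transfection, cis-element (DR4) promoter; 24 h compound exposure; total RNA → oligo(dT) RT → PCR → 6-FAM primer extension → HpaI cut → CE. Gain/loss vs DMSO, bidirectional fit.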

[5] = target: Aryl hydrocarbon receptor (Homo sapiens) (UniProt P35869); assay: ATG_Ahr_CIS: Attagene CIS-FACTORIAL HepG2 Assay for human Aryl Hydrocarbon Receptor (Ahr) (AID 2282930); conditions: HepG2 AhR cis-factorial reporter transcription; actives raise or lower the signal
Summary of the method: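 Values derive from bidirectional fitting against DMSO negative control. Underlying signal: cis-element reporter mRNA in transiently transfected HepG2, harvested 24 h post-dose and measured by RT-PCR plus capillary electrophoresis.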

[6] = ATG_AP_1_CIS: Attagene CIS-FACTORIAL HepG2 Assay for human Activator Protein 1 (AP-1) (AID 2282931); conditions: HepG2 Attagene cis-factorial AP-1 reporter mRNA; actives raise or lower the signal
Summary of the method: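 Transient MRTU transfection of HepG2 → 24 h chemical treatment → RNA isolation, RT-PCR, 6-FAM labelling, HpaI digest → capillary electrophoresis. Fit: bidirectional, DMSO negative control.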

[7] = ATG_AP_2_CIS: Attagene CIS-FACTORIAL HepG2 Assay for human Activator Protein 2 (AP-2) (AID 2282932); conditions: HepG2 AP-2 cis-reporter, Attagene transcription factor profiling; actives raise or lower the signal
Summary of the method: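 Assay in transfected HepG2 with promoter-regulated reporters, 24 h incubation after dosing. Signal is reporter mRNA fluorescence (RT-PCR, capillary electrophoresis), analysed for both increases and decreases relative to DMSO controls.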

[8] = ATG_BRE_CIS: Attagene CIS-FACTORIAL HepG2 Assay for human Bone Morphogenetic Protein (BMP) Response Element (BRE) (AID 2282933); conditions: HepG2 BMP response element reporter, Attagene transcription factor profiling; actives raise or lower the signal
Summary of the method: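 Endogenous transcription factor activity read in transiently transfected HepG2 cells after 24 h chemical exposure. Bidirectional curve fitting against DMSO; readout is reporter transcript level by RT-PCR with capillary electrophoresis of labelled products.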

[9] = target: CCAAT/enhancer-binding protein beta (Homo sapiens) (UniProt P17676); assay: ATG_C_EBP_CIS: Attagene CIS-FACTORIAL HepG2 Assay for human CCAAT/Enhancer Binding Protein (C/EBP) beta (AID 2282927); conditions: HepG2 Attagene cis-factorial transcription factor reporter; actives raise or lower the signal
Summary of the method: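 Following a 24 h incubation with test chemical, transfected HepG2 cells yielded RNA whose reporter transcripts were quantified by RT-PCR and fluorescent capillary electrophoresis, with DMSO serving as baseline for bidirectional fitting.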

[10] = target: Retinoic acid receptor alpha (Homo sapiens) (UniProt P10276); assay: ATG_DR5_RAR_CIS: Attagene CIS-FACTORIAL HepG2 Assay for human Retinoic Acid Receptor Alpha (RARE), DR5 submotif (AID 2282934); conditions: HepG2 Attagene cis-factorial RARE DR5 reporter, mRNA; actives raise or lower the signal;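 as to AC50: reporter responds to endogenous RAR alpha beta and gamma in HepG2 not RARA alone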
Summary of the method: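 Endpoint fitted in both directions relative to DMSO as negative control. It reflects DR5 cis-element reporter mRNA induction in transiently transfected HepG2 cells, measured 24 h after dosing through RT-PCR and fluorescent capillary electrophoresis.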

Measured: AC50

Chain of Retinoic acid receptor alpha (Homo sapiens) (P10276 whole entry, looked up): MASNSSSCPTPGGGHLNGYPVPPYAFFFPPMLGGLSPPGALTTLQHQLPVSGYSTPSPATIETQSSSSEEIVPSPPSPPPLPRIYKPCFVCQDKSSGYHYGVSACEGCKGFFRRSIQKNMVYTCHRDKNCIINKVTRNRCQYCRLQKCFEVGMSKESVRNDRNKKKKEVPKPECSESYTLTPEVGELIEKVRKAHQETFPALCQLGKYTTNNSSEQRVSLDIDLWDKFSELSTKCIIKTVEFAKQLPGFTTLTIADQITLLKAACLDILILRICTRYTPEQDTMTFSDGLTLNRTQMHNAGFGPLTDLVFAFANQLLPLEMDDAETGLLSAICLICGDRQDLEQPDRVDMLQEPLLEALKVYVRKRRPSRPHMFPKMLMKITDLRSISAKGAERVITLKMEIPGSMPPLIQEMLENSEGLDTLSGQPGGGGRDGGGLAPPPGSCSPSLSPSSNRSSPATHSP
Chain of Aryl hydrocarbon receptor (Homo sapiens) (P35869 whole entry, looked up): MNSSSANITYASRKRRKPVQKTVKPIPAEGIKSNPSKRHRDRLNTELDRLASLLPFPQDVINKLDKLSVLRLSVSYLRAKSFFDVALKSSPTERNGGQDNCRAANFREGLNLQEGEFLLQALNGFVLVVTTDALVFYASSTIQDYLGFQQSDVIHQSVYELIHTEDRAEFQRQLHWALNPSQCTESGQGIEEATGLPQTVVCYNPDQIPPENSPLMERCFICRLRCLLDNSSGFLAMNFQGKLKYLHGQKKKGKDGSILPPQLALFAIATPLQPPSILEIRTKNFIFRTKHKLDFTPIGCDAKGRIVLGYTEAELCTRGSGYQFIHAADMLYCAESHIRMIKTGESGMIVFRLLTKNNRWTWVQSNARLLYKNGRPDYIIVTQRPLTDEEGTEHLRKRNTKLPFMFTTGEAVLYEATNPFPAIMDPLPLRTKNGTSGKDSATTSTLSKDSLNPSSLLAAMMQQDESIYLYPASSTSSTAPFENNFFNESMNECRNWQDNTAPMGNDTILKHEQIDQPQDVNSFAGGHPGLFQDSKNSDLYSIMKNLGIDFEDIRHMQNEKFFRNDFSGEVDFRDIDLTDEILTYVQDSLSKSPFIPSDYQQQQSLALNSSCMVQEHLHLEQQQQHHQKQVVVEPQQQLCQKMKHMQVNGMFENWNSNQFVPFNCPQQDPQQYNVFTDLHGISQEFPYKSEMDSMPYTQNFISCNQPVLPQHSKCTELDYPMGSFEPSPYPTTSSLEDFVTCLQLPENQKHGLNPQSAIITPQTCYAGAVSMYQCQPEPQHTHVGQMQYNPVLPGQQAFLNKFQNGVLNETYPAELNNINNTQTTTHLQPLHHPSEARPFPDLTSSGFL
Chain of CCAAT/enhancer-binding protein beta (Homo sapiens) (P17676 whole entry, looked up): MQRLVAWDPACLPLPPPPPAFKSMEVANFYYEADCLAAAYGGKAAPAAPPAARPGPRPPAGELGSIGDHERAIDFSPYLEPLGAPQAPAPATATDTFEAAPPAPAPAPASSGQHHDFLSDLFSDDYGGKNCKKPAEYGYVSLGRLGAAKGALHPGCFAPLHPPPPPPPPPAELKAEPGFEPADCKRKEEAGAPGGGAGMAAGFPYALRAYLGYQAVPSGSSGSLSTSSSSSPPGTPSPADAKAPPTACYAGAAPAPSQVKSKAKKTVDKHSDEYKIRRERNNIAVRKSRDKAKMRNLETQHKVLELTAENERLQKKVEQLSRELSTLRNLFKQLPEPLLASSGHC

Oc1cc(Cl)ccc1Oc1ccc(Cl)cc1Cl
active: [1] 36.8 µM | [2] 8.07 µM [middle of 4 runs] | [3] 8.95 µM [middle of 5 runs] | [4] 17.6 µM [middle of 4 runs] | [5] 5.97 µM | [6] 8.94 µM [middle of 5 runs] | [7] 20.7 µM | [8] 7.15 µM [middle of 6 runs]
inactive: [1] | [2] | [3] | [4] | [5] | [6] | [7] | [8]

CNC(=O)CSP(=S)(OC)OC
not listed: [10]
inactive: all other assays above

O=[N+]([O-])/N=C1\NCCN1Cc1ccc(Cl)nc1
not listed: [5] | [9]
inactive: all other assays above

N#CN
not listed: [9]
inactive: all other assays above

CCOc1nc(NC)nc(NC(=O)NS(=O)(=O)c2ccccc2C(=O)OC)n1
not listed: [9]
inactive: all other assays above

CCc1ccc(C(=O)NN(C(=O)c2cc(C)cc(C)c2)C(C)(C)C)cc1
active: [4] 50 µM
not listed: [9]
inactive: all other assays above

O=C(O)COc1ccc(Cl)cc1Cl
not listed: [5] | [9] | [10]
inactive: all other assays above

CC[C@H](C)[C@H]1O[C@]2(C=C[C@@H]1C)C[C@@H]1C[C@@H](C/C=C(\C)[C@@H](O[C@H]3C[C@H](OC)[C@@H](O[C@H]4C[C@H](OC)[C@@H](O)[C@H](C)O4)[C@H](C)O3)[C@@H](C)/C=C/C=C3\CO[C@@H]4[C@H](O)C(C)=C[C@@H](C(=O)O1)[C@]34O)O2 (tested in a mixture with another compound)
active: [4] 1.75 µM
not listed: [9]
inactive: all other assays above

CC(C)(C)C(O)/C(=C\c1ccc(Cl)cc1Cl)n1cncn1 (stereo not given)
not listed: [9]
inactive: all other assays above

OCCOc1ccccc1
not listed: [9]
inactive: all other assays above

COP(=S)(OC)Oc1ccc([N+](=O)[O-])cc1
not listed: [9]
inactive: all other assays above

C[C@H]1[C@H](c2ccc(Cl)cc2)SC(=O)N1C(=O)NC1CCCCC1
active: [3] 13.8 µM | [4] 81.4 µM | [6] 23.1 µM | [8] 17.7 µM
not listed: [9]
inactive: all other assays above

O=[N+]([O-])c1c(Cl)c(Cl)c(Cl)c(Cl)c1Cl
active: [2] 32.2 µM | [10] 13.2 µM
not listed: [9]
inactive: all other assays above

CCC(C)(NC(=O)c1cc(Cl)c(C)c(Cl)c1)C(=O)CCl (stereo not given)
not listed: [9]
inactive: all other assays above

Cc1[nH]c(=O)n(C(C)(C)C)c(=O)c1Cl
active: [2] 30.3 µM | [8] 50.5 µM
not listed: [9]
inactive: all other assays above

CCC(C)(C)C(=O)OC1=C(c2ccc(Cl)cc2Cl)C(=O)OC12CCCCC2
not listed: [9]
inactive: all other assays above

N#Cc1c(Cl)c(Cl)c(Cl)c(C#N)c1Cl
active: [10] 0.167 µM
not listed: [9]
inactive: all other assays above

CCS(=O)(=O)c1cccnc1S(=O)(=O)NC(=O)Nc1nc(OC)cc(OC)n1
not listed: [9]
inactive: all other assays above

CCOCN(C(=O)CCl)c1c(C)cccc1CC
not listed: [9]
inactive: all other assays above

CCOC1Oc2ccc(OS(C)(=O)=O)cc2C1(C)C (stereo not given)
active: [2] 24 µM | [8] 61.4 µM | [10] 12.5 µM
not listed: [9]
inactive: all other assays above

COc1nn(CSP(=S)(OC)OC)c(=O)s1
not listed: [9]
inactive: all other assays above

C#CCN1C(=O)COc2cc(F)c(N3C(=O)C4=C(CCCC4)C3=O)cc21
active: [2] 22.4 µM
not listed: [9]
inactive: all other assays above

CNC(=O)Oc1ccccc1OC(C)C
not listed: [9]
inactive: all other assays above

COc1cc(OC)nc(NC(=O)NS(=O)(=O)c2cc(NC=O)ccc2C(=O)N(C)C)n1
not listed: [9]
inactive: all other assays above

CC(C)N(C(=O)COc1nnc(C(F)(F)F)s1)c1ccc(F)cc1
active: [2] 31.9 µM | [6] 50 µM | [8] 34.9 µM
not listed: [9]
inactive: all other assays above

COC(=O)c1ccccc1CS(=O)(=O)NC(=O)Nc1nc(OC)cc(OC)n1
not listed: [9]
inactive: all other assays above

COC(=O)c1ccccc1S(=O)(=O)NC(=O)N(C)c1nc(C)nc(OC)n1
not listed: [9]
inactive: all other assays above

CCC(C)Nc1c([N+](=O)[O-])cc(C(C)(C)C)cc1[N+](=O)[O-] (stereo not given)
inactive: [1] | [5] | [7] | [8]
active: [2] 7.44 µM | [3] 24.1 µM | [4] 36.4 µM | [6] 43.3 µM | [10] 6.5 µM

CC1(C)C(C=C(Cl)Cl)C1C(=O)OC(C#N)c1ccc(F)c(Oc2ccccc2)c1 (stereo not given)
active: [4] 14.4 µM | [10] 2.57 µM
not listed: [9]
inactive: all other assays above

From PubChem BioAssay (EPA / NIEHS)
